Screening data as filed in PubChem BioAssay.
An excerpt weighted towards active compounds, which were near 12% of everything screened.
JMJD2A Tudor inh: JMJD2A Tudor domain (human) inhibition; AID 504339; AlphaScreen JMJD2A-Tudor / H3K4me3 peptide binding; O75164; Potency, µM (doses to about 114 µM), inactives show top-dose activity change, negative = inhibition, usual class: inhibitors; 390,000 compounds, 4.4% hits; note: % is set by controls: 0 for no effect and ±100 for the full control effect; nearly all actives have a fitted effect of over 50% in size
Target sequence (O75164 whole entry, looked up, the tested form may be a part): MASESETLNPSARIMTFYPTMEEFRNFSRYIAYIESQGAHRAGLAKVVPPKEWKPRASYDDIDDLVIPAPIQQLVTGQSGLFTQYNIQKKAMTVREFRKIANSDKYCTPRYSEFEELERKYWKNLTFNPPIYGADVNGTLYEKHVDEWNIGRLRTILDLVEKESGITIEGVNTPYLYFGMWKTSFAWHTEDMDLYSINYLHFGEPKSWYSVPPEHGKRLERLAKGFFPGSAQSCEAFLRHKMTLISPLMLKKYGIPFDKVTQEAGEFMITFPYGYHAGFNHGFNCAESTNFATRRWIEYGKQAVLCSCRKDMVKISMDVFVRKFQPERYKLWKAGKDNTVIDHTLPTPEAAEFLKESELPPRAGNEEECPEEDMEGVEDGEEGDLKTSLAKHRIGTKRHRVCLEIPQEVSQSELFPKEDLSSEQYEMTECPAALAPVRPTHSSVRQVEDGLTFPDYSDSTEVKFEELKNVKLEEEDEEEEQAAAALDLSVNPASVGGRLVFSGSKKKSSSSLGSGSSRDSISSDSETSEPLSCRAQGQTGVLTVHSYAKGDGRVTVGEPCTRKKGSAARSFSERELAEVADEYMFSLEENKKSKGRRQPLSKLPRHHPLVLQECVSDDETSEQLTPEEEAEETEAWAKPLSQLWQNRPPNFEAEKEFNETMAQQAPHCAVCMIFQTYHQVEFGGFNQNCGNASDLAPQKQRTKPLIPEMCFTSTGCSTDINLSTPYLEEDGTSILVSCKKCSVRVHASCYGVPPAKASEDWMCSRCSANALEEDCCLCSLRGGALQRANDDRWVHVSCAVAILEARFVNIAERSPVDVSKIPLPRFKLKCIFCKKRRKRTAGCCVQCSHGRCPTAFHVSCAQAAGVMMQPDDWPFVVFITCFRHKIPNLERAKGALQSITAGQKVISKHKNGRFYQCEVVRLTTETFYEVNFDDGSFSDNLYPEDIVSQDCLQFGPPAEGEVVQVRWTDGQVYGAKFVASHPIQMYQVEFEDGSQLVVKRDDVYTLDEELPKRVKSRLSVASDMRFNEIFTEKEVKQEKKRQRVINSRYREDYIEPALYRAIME
Sfp PPTase inh: inhibitors of Bacillus subtilis Sfp phosphopantetheinyl transferase; Biochemical Sfp PPTase activity, qHTS; Potency, µM, for the others: largest response in the series, negative = inhibition, hits mostly inhibitors; 310,000 compounds, 3.5% hits; AID 1490; Q9F4F7;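 note: the enzyme is Sfp with the accession as filed and its product quenches rhodamine fluorescence; 0% = enzyme reaction without inhibitor and -100% = no enzyme wells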
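Reaction rates are the 30-min fluorescence difference (ex 525, em 598 nm) in wells containing 15 nM Sfp, 5 uM rhodamine-CoA and 12.5 uM BHQ-2-YbbR at pH 7.6 with 10 mM MgCl2.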
G9a inh: G9a (human) methyltransferase inhibition | 350,000 compounds, 8.8% hits | G9a H3K9 monomethylation, AlphaScreen, 2 h | Potency, µM (titrated, usually from 102 µM), without a hit: at the top dose activity, negative = inhibition, actives largely listed as inhibitors; note: % is set by controls: 0 for no effect and ±100 for the full control effect; nearly all actives have a fitted effect of over 75% in size
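Readings reflect AlphaScreen signal from monomethyl-H3K9 antibody detection. HMT at 20 nM; substrate b-H3K9 500 nM; cofactor SAM 20 uM; 2 h RT reaction; compounds tested as titrations in qHTS with 15 min preincubation.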
HP1b binding inh: HP1-beta chromodomain-methylated histone interaction inhibition. 390,000 compounds, 0.56% hits. Potency, µM (series often up to 114 µM), for inactives: at the highest dose activity change, negative = inhibition, usual class: inhibitors. P83916. AID 540317. AlphaScreen HP1-beta / biotin-H3K9me3 peptide binding; note: nearly all actives have a fitted effect of over 70% in size
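Compound inhibition of the preformed complex between 50 nM HP1-beta and 50 nM biotinylated H3K9me3 peptide was read by AlphaScreen. Buffer was PBS pH 7.4 with 0.01% Tween-20. Incubations ran 30 min at room temperature, with 10 ug/mL donor/acceptor beads.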
TDP1 inh: blocks human tyrosyl-DNA phosphodiesterase 1; Q9NUW8; recombinant TDP1, AlphaScreen DNA substrate cleavage; Potency, µM (doses to about 130 µM), inactives show at the top dose activity change, negative = inhibition, actives largely listed as inhibitors; 350,000 compounds, 0.28% hits; AID 485290; note: % is set by controls: 0 for no effect and ±100 for the full control effect; nearly all actives have a fitted effect of over 40% in size
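AlphaScreen read-out: signal falls as enzyme removes the 3' tyrosine-FITC from a 5'-biotinylated DNA oligo (15 nM, 5 min, RT). Enzyme was E. coli-made recombinant Tdp1 at 1 nM, exposed to compound for 15 min beforehand; beads 10 ug/ml, 10 min.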
BAZ2B block: blocks human BAZ2B. AlphaScreen BAZ2B-H3K14Ac peptide displacement. 360,000 compounds, 4.4% hits. Potency, µM (highest dose often 114 µM), for the others: at the highest dose activity change, negative = inhibition, usual class: inhibitors. Q9UIF8; note: % is set by controls: 0 for no effect and ±100 for the full control effect; nearly all actives have a fitted effect of over 60% in size
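Compounds, titrated to a top concentration of 110 uM, were incubated 30 min at room temperature with preformed BAZ2B/acetyl-K14 H3 peptide complex (50 nM each). Proximity signal was measured by AlphaScreen after 20 min with beads.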
* marks the source's active call; other numbers are inactive results; [ ] = dose if it differs, or a comment. Calls come from the whole dose curve; as a rule, active = well fitted curve in the direction sought with a large enough effect; inconclusive = small, poorly fitted or top-dose-only effect, or another doubt; inactive = no such curve, though single readings can be large; an effect the other way counts as inactive or inconclusive. Potency is the fitted concentration of half-maximal effect.

Results for CN(C)S(=O)(=O)c1cc(NC(=O)CN2CCOCC2)ccc1Cl ?
JMJD2A Tudor inh: 14µM*; Sfp PPTase inh: 24%; G9a inh: 23%; HP1b binding inh: -1%; TDP1 inh: 4%; BAZ2B block: -5%

Results for CC(=O)c1c(C)nc(-c2ccc(Cl)cc2)nc1N ?
JMJD2A Tudor inh: -17%; Sfp PPTase inh: -16%; G9a inh: -46%; HP1b binding inh: 24%; TDP1 inh: -5%; BAZ2B block: 79µM*

How did CCCC(=O)Nc1ccc(N2CCOCC2)cc1 do in these assays?
JMJD2A Tudor inh: -12%[11.4 µM]; Sfp PPTase inh: -12%; G9a inh: -31%[12.7 µM]; HP1b binding inh: 26%; TDP1 inh: 0%; BAZ2B block: 8%

Results for OCCNc1nc(-c2ccccc2)nc2ccccc12 ?
JMJD2A Tudor inh: -13%; Sfp PPTase inh: 26%; G9a inh: -2%; HP1b binding inh: 3%; TDP1 inh: 3%; BAZ2B block: -4%

What do the screens show for `c1ccc(CNCc2nnc(-c3cc4ccccc4[nH]3)s2)cc1`?
JMJD2A Tudor inh: -18%; TDP1 inh: 0%

How did COc1ccc(-c2c(C#N)c(N)nc3sc(C(=O)c4ccccc4)c(N)c23)cc1 do in these assays?
JMJD2A Tudor inh: 15%; Sfp PPTase inh: -4%; G9a inh: 50µM*; HP1b binding inh: 86%; TDP1 inh: -2%; BAZ2B block: 23%

Results for Cc1ccc(/C=N\NC(=O)CNC(=O)C23CC4CC(CC(C4)C2)C3)o1 ?
JMJD2A Tudor inh: -22%; Sfp PPTase inh: 56µM*; G9a inh: -5%[12.7 µM]; HP1b binding inh: 9%; TDP1 inh: 2%; BAZ2B block: -5%

Results for CC(O)CNCCCOc1ccccc1OCc1ccccc1 (stereo not drawn) ?
JMJD2A Tudor inh: 3.2µM*; Sfp PPTase inh: -13%; G9a inh: 13µM*; HP1b binding inh: -32%; BAZ2B block: 50µM*

How did CC(C)N1CCN(Cc2cc3ccccc3[nH]2)CC1CCO (stereo not drawn) do in these assays?
JMJD2A Tudor inh: -4%; Sfp PPTase inh: 24%; G9a inh: 17%; HP1b binding inh: 13%; BAZ2B block: 6%

How did CC(C)OCCCNc1nc2c(cnn2C)c(=O)[nH]1 do in these assays?
JMJD2A Tudor inh: -6%; HP1b binding inh: 24%

What do the screens show for `O=C(Nc1ccc(N2CCCC2)cc1)c1cccc(Cl)c1`?
JMJD2A Tudor inh: inconclusive; Sfp PPTase inh: 2%; G9a inh: inconclusive; HP1b binding inh: 33%; BAZ2B block: -4%

What do the screens show for `CCN(CC)S(=O)(=O)c1ccc(C(=O)Nc2ccc(Cc3ccncc3)cc2)cc1`?
JMJD2A Tudor inh: -16%; Sfp PPTase inh: 25%; G9a inh: 2%; HP1b binding inh: 23%; TDP1 inh: -4%; BAZ2B block: -38%

What do the screens show for `CCC(C(=O)Nc1cc(OC)ccc1OC)n1nc(-c2ccccc2)c2c(c1=O)CCCC2` (stereo not drawn)?
JMJD2A Tudor inh: inconclusive; G9a inh: inconclusive; HP1b binding inh: 3%; TDP1 inh: 5%; BAZ2B block: inconclusive

What do the screens show for `Cn1c(CCN2CCOCC2)nc2cc(NC(=O)COc3ccccc3)ccc21`?
JMJD2A Tudor inh: -16%; Sfp PPTase inh: 9%; G9a inh: -33%; HP1b binding inh: 10%; TDP1 inh: 0%; BAZ2B block: -5%

What do the screens show for `O=C(/C=C/c1ccccc1)Nc1nc2n(n1)C(c1ccc(Cl)cc1)C=C(c1ccccc1)N2` (stereo not drawn)?
JMJD2A Tudor inh: -5%; G9a inh: inconclusive; HP1b binding inh: 20%; TDP1 inh: 3%; BAZ2B block: 4%

Results for Cc1cc2cc3c(cc2nc1SCC(=O)N1CCN(C(=O)c2ccco2)CC1)OCO3 ?
JMJD2A Tudor inh: -35%; Sfp PPTase inh: -15%; G9a inh: 50µM*; HP1b binding inh: -13%; TDP1 inh: 5%; BAZ2B block: -34%

How did O=C(O)CCc1ccc(-c2ccccc2)n1NC(=O)c1sc2ccccc2c1Cl do in these assays?
JMJD2A Tudor inh: 4%[57.1 µM]; Sfp PPTase inh: -3%; G9a inh: 50µM*; HP1b binding inh: -21%; TDP1 inh: 5%; BAZ2B block: inconclusive

Results for CCOC(=O)C1CCN(C2=C(NS(=O)(=O)c3ccc(Br)cc3)C(=O)c3ccccc3C2=O)CC1 ?
JMJD2A Tudor inh: 7.9µM*; Sfp PPTase inh: 15%; G9a inh: 8.9µM*; HP1b binding inh: 7.1µM*; TDP1 inh: 13%; BAZ2B block: 5.6µM*

How did O=C(c1ccc(NS(=O)(=O)c2ccc(Cl)c(Cl)c2)cc1)N1CCOCC1 do in these assays?
JMJD2A Tudor inh: -1%; G9a inh: -45%; HP1b binding inh: 59%; TDP1 inh: -3%; BAZ2B block: 9%

How did CC1CCCC(C)N1/N=C/c1cc(Br)c(O)c(Br)c1 (stereo not drawn) do in these assays?
Sfp PPTase inh: 56µM*; G9a inh: 5.6µM*; TDP1 inh: 3%; BAZ2B block: -23%

What do the screens show for `CC1=C(C#N)C(c2cccnc2)C2=C(CCCC2=O)N1` (stereo not drawn)?
JMJD2A Tudor inh: 2%[11.4 µM]; Sfp PPTase inh: 6%; G9a inh: -11%[59 µM]; HP1b binding inh: 6%; TDP1 inh: 2%; BAZ2B block: 0%

What do the screens show for `Cc1ccc(NC(=O)CN(C)CC(=O)Nc2ccc(N3CCOCC3)cc2)cc1F`?
JMJD2A Tudor inh: 7.9µM*; Sfp PPTase inh: 2%; G9a inh: -143%[59 µM]; HP1b binding inh: inconclusive; TDP1 inh: 3%; BAZ2B block: 18µM*

How did O=C(N/N=C/c1cc(Br)cc(Br)c1O)c1cccc(N2CCCC2=O)c1 do in these assays?
JMJD2A Tudor inh: 89µM*; Sfp PPTase inh: 9%; G9a inh: 4%; HP1b binding inh: 35%; TDP1 inh: 12%; BAZ2B block: inconclusive

How did CC(=Nc1ccccc1O)c1sc2ccccc2c1O do in these assays?
JMJD2A Tudor inh: inconclusive; Sfp PPTase inh: -6%; G9a inh: inconclusive; HP1b binding inh: 8%; TDP1 inh: 10%; BAZ2B block: inconclusive

Results for CCn1c(SCC(=O)N/N=C/c2ccc(OC)c(OC)c2)nc2ccccc21 ?
JMJD2A Tudor inh: -19%; Sfp PPTase inh: 13%; G9a inh: 4%[59 µM]; HP1b binding inh: 24%; TDP1 inh: 0%; BAZ2B block: 1%

What do the screens show for `CCn1cc2nc(SCc3cccc(OC)c3)n(Cc3ccc(Cl)cc3)c(=O)c2n1`?
JMJD2A Tudor inh: -13%; G9a inh: -41%[59 µM]; HP1b binding inh: 8%; TDP1 inh: -2%; BAZ2B block: -6%

How did CCCCC(=O)NC(c1ccco1)c1cc(Cl)c2cccnc2c1O (stereo not drawn) do in these assays?
JMJD2A Tudor inh: -14%[11.4 µM]; Sfp PPTase inh: 3%; HP1b binding inh: 31%; TDP1 inh: 6%; BAZ2B block: -13%
